Screens deposited in PubChem by several laboratories.
CHT allo act: allosterically activates the human high affinity choline transporter; 0.49% of 310,000 active; CHT-expressing cells, membrane potential dye, choline EC20; hits give high values; LV-AA mutant CHT in HEK293 cells; B-score at 10 µM; Q9GZV3;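 active = initial fluorescence not abnormally high and integrated response B-score, plate-corrected, over 3 SD above library mean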
MEKK2 WT-MEK5: raises or lowers MEK5 binding to wildtype human MEKK2 PB1 domain. Q9Y2U5. binding response (% of control), % at 10 µM. 1.1% of 290,000 active. bead flow cytometry, Alexa488-MEK5 binding to MEKK2 WT; actives lie on both sides; in the data active = binding response below about 67% or above about 130%
SUMO Mot1 rescue: blocks SUMOylation pathway, rescuing yeast Mot1-301 growth | S. cerevisiae Mot1-301 growth rescue, ATP luminescence, 38.5C; percent above DMSO median, 100 means doubled | 1% of 320,000 active | growth rescue, % at 18.8 µM;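 active = every valid replicate shows activation above 250% relative to neutral control wells; inactive = the rest, any valid replicate at or below 250%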
MEKK3 PB1 HTS: raises or lowers MEK5 binding to the human MEKK3 PB1 domain; Q99759; bead-based flow cytometry, Alexa488-MEK5 binding to MEKK3; actives lie on both sides; 0 = blocked by unlabeled MEK5, 100 = vehicle; binding response (% of control), % at 10 µM; 1.4% of 290,000 active; AID 1529;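 active = binding response more than 3 SD above or below the average of its plate-row segment, actives on both sides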;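 note: Alexa488 bead fluorescence after subtracting the streptavidin-only scavenger bead signal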
Target sequence (Q99759 whole entry, looked up, the tested form may be a part): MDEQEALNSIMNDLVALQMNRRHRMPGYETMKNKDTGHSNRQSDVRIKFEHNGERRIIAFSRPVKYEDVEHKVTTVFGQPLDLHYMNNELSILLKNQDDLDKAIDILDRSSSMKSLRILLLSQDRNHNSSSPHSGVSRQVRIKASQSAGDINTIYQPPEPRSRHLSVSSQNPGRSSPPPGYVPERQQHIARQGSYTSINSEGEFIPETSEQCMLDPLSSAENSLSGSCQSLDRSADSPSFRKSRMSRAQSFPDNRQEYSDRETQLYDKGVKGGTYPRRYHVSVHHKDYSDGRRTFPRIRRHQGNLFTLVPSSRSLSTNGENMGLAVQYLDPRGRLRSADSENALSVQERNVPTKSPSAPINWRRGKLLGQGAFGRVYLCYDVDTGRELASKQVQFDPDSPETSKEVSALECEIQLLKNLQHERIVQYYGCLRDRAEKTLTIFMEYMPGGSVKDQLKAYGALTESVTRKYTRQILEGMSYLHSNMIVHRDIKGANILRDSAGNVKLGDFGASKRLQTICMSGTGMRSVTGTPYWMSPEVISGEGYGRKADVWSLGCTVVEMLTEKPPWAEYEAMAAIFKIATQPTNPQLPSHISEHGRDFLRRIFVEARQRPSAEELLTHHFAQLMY
CHT inh: inhibitors of human choline transporter CHT. Q9GZV3. CHT-expressing cells, membrane potential dye, choline response; hits give low values. B-score at 10 µM. 0.86% of 310,000 active;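 active = B-score over 3 SD under the library average, and starting fluorescence ratio not unusually high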;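 note: choline stimulus applied at its EC90 after an EC20 pre-addition; B-score computed on integrated fluorescence ratio after choline addition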
MEKK2mut PB1 HTS: signal of MEK5 binding to mutant human MEKK2 PB1 domain; bead flow cytometry, Alexa488-MEK5 binding to MEKK2 mutant; percent response, % at 10 µM; 0.35% of 290,000 active; AID 1530; in the data active = percent response above about 24%, passing the limit was not always enough
Yeast Mot1 SUMO: yeast SUMO pathway inhibition in dose response; shares compounds with SUMO Mot1 rescue; S. cerevisiae Mot1-301 galactose growth, ATP luminescence, 24 h; -100 = growth of slx-deleted rescue strain; growth activity, percent, % at 42 µM; 2,300 tested, under 10 active; AID 493004;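 active = Signal drops as the depositor expects, and the fitted half-maximal dose is no more than ten times the top valid tested dose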;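 note: more negative values mean stronger growth rescue toward the control strain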
Numbers stand for hits; - = inactive; . = no result shown; + = active, no number; ! = not confirmed by another sample. Hits are enriched below; roughly 4.1% of the tested compounds scored in any of these assays.

SMILES | CHT allo act | MEKK2 WT-MEK5 | SUMO Mot1 rescue | MEKK3 PB1 HTS | CHT inh | MEKK2mut PB1 HTS | Yeast Mot1 SUMO
COc1cc(C(=O)Oc2cccnc2)cc(OC)c1OC | - | - | 480.9 | - | - | - | -
O=C(COc1cc2oc(=O)cc(-c3ccccc3)c2cc1Cl)NCc1ccccn1 | - | - | - | - | - | - | .
Fc1cccc(F)c1-c1nc(-c2ccncc2)no1 | - | - | 952 | - | - | - | -
CCOCCCN(C)C1CCN(C(=O)c2oc3ccccc3c2NC(=O)Cc2ccc([N+](=O)[O-])cc2)CC1 | - | - | - | - | - | - | .
Cc1ccc(/C=C2\SC(=S)N(CC3CCCO3)C2=O)o1 (stereo not drawn) | - | - | - | - | - | - | .
Cc1cc(C)cc(NC(=O)CS(=O)(=O)c2ccccc2)c1 | - | - | 368 | - | - | - | -
O=[N+]([O-])c1ccc(C(O)CN=Cc2ccc(O)cc2O)cc1 (stereo not drawn) | - | - | - | - | - | - | .
Cn1nc(C(=O)OCC(=O)Nc2ccc(C(N)=O)cc2)c2ccccc2c1=O | . | . | - | . | . | . | .
COc1ccc(/C=N/NC(=O)c2cccnc2)cc1CN1CCOCC1 | - | - | - | - | - | - | .
O=C(COC(=O)c1c(F)cccc1F)c1ccc[nH]1 | - | - | 595.9 | - | - | - | -
Cc1ccc(CN2C(=O)CCC2C(=O)NCCN2CCN(c3cccc(Cl)c3)CC2)cc1 (stereo not drawn) | - | - | - | - | - | - | .
COc1ccc(-c2c(C)nn3c(C)cc(C)nc23)cc1 | - | - | 519 | - | - | - | -
O=C(Nc1nnc(S(=O)(=O)N2CCN(c3ccc(F)cc3)CC2)s1)c1ccccc1 | - | - | - | - | - | - | .
N#C/C(=C\c1cn(-c2ccccc2)nc1-c1cccnc1)c1nnc2n1CCCCC2 | - | - | 397 | - | - | - | -
Clc1ccccc1Cc1noc(CN2CCN(Cc3ccccn3)CC2)n1 | - | - | - | - | - | - | .
CCC(CC)c1nnc(NC(=O)c2cccnc2SC)s1 | - | - | - | - | - | - | .
COCCn1c(-c2cccs2)csc1=Nc1cccnc1 | - | - | - | - | - | - | .
COc1ccc(OC)c(NC(=O)CNC(=O)Cn2ccc3ccccc3c2=O)c1 | - | - | 503 | - | - | - | -
Nc1ccc(C2(c3ccc(N)cc3)OC(=O)c3ccccc32)cc1 | - | - | 497 | - | - | - | -
O=C(N/N=C/c1cccc([N+](=O)[O-])c1)C1COc2ccccc2O1 (stereo not drawn) | - | - | 678 | - | - | - | -
Cc1cc(C(F)(F)F)nc(CCNC(=O)C2CCC(=O)N(Cc3cccc(F)c3)C2)n1 (stereo not drawn) | - | - | - | - | - | - | .
CSc1ccc(Cl)c(C(=O)Nc2ccc(N3CCOCC3)cc2)c1 | - | - | + | - | - | - | -
COCCN(C)Cc1cn(-c2ccc(F)cc2F)nc1-c1ccccc1C | - | - | - | - | - | - | .
CC(=O)Nc1cccc(C(=O)OCC(=O)NCc2ccc(F)cc2)c1 | - | - | 453.4 | - | - | - | -
O=C(O)COc1ccc(/C=N/NC(=O)c2cccc3ccccc23)cc1 | - | - | - | - | - | - | .
SMILES | CHT allo act | MEKK2 WT-MEK5 | SUMO Mot1 rescue | MEKK3 PB1 HTS | CHT inh | MEKK2mut PB1 HTS | Yeast Mot1 SUMO
CN(C)CCCN(C(=O)c1cc2cc([N+](=O)[O-])ccc2s1)c1nc2cc3c(cc2s1)OCCO3 | - | . | - | . | - | . | .
Cc1ccccc1-n1c(-c2cccnc2)n[nH]c1=S | - | - | + | - | - | - | -
O=C(COc1ccc(-n2cnnn2)cc1)NCCc1ccc(F)cc1 | - | - | + | - | - | - | -
O=C(COc1ccccc1Cl)c1ccc[nH]1 | - | - | 788.5 | - | - | - | -
CC1CCN(c2c(NCC3CCC(C(=O)NCCCc4ccccc4)CC3)c(=O)c2=O)CC1 (stereo not drawn) | - | - | - | - | - | - | .
CCOC(=O)c1cnc2cc(F)c(F)cc2c1N1CCN(C)CC1 | - | - | - | - | - | - | .
O=S(=O)(NCCN1CCCC1)c1cccc2cccnc12 | - | - | 814.6 | - | - | - | -
NC1=NC(c2ccc(F)cc2)n2c(nc3ccccc32)N1 (stereo not drawn) | - | - | - | - | - | - | .
